# Results published in publication PMC7862700, “An all-to-all approach to the identification of sequence-specific readers for epigenetic DNA modifications on cytosine”.
# Legend:
# Assay in all cases: DAPPL (digital affinity profiling via proximity ligation, sequencing); 10 mM Tris-HCl pH 7.5, 50 mM NaCl, 1 mM DTT, 4% glycerol, room temperature, 30 min; GST-TFs on glutathione beads, 16-mer random dsDNA library, 0.1% formaldehyde crosslink after washing; high values mean tight binding
# Conditions in all cases: protein: recombinant; tags: N-terminal GST; dsDNA, one strand shown
# GABPA = molecular target: T1, GABPA (Homo sapiens, UniProt Q06546 1-454)
# T1 sequence: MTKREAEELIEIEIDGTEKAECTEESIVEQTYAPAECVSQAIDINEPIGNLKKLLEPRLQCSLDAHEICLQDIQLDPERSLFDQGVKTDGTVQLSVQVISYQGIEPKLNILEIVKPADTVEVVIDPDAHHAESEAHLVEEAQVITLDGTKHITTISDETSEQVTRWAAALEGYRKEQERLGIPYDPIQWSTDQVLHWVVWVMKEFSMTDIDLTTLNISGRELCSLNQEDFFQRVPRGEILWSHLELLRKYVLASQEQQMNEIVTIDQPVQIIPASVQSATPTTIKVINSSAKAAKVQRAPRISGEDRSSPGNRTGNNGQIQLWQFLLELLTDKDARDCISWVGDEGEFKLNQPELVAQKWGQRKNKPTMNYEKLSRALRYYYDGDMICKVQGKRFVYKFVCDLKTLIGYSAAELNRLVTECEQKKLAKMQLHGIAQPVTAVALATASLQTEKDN
# How it was run: (§1)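 Binding signal is each hexamer's read frequency for a factor divided by its frequency in the tag-only sample. The factors were GST-fused human transcription factors from yeast, captured on glutathione beads, DNA-barcoded and pooled with that sample. Pools were incubated with 200 nmole of a random double-stranded 16-mer DNA library in Tris/NaCl/DTT/glycerol buffer at room temperature for 30 min, then washed, crosslinked with 0.1% formaldehyde, proximity-ligated with BsaI/T4 ligase (1 h, 37 °C), PCR-amplified and sequenced on an Illumina NextSeq500.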
# ELF1 = ELF1 (Homo sapiens, UniProt P32519 1-619)
# Chain of ELF1 (P32519 whole entry): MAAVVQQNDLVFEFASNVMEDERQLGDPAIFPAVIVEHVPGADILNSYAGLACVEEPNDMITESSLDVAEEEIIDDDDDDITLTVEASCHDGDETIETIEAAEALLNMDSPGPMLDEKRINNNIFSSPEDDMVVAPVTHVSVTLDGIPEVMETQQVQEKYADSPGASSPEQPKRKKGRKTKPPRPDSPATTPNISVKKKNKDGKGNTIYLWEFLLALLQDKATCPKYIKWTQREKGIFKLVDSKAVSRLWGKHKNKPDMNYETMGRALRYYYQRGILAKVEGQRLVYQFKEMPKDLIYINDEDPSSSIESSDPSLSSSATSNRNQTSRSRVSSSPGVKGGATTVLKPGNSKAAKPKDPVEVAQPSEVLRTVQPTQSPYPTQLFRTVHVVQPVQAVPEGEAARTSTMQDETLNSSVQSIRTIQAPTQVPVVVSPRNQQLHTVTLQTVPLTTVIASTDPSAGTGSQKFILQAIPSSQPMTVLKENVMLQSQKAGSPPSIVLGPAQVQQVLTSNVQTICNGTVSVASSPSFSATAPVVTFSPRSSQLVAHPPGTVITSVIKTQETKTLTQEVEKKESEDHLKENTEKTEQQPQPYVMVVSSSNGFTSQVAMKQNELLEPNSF
# How it was run: as §1
# EHF = molecular target: T2, EHF (Homo sapiens, UniProt Q9NZC4 1-300)
# T2 sequence: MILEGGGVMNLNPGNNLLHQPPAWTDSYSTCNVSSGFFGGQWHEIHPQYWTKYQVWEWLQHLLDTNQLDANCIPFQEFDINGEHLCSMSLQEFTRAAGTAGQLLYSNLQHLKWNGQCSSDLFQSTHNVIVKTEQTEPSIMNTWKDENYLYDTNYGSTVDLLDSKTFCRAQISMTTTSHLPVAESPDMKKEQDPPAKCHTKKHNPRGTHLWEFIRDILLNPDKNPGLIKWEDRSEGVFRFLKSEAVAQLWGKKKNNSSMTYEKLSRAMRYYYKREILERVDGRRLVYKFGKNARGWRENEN
# How it was run: as §1
# SPIB = SPIB (Homo sapiens, UniProt Q01892 1-262)
# Chain of SPIB (Q01892 whole entry): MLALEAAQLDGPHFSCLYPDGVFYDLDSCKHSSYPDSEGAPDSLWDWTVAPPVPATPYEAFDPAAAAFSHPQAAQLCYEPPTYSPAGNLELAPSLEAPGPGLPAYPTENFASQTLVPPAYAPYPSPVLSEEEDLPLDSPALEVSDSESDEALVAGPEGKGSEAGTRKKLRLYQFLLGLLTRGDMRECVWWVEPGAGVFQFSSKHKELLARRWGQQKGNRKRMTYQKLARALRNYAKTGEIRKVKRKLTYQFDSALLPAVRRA
# How it was run: as §1
# ETV5 = ETV5 (Homo sapiens, UniProt P41161 1-510)
# Chain of ETV5 (P41161 whole entry): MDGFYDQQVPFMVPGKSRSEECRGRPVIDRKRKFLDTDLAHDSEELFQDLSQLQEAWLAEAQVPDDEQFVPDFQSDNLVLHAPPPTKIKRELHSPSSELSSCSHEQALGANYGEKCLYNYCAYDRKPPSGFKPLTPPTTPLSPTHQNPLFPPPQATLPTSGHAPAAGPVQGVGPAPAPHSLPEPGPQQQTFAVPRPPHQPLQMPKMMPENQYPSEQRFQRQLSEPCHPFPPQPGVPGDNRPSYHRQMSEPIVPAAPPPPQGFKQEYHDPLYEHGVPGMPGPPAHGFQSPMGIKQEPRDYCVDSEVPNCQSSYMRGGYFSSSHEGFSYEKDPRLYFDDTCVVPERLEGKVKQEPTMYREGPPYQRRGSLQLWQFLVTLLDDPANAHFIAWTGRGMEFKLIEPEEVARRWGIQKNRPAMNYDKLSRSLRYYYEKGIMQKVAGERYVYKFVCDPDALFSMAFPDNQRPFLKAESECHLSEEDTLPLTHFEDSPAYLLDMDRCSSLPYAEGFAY
# How it was run: as §1
# ELK4 = molecular target: T3, ELK4 (Homo sapiens, UniProt P28324-2 1-405)
# T3 sequence: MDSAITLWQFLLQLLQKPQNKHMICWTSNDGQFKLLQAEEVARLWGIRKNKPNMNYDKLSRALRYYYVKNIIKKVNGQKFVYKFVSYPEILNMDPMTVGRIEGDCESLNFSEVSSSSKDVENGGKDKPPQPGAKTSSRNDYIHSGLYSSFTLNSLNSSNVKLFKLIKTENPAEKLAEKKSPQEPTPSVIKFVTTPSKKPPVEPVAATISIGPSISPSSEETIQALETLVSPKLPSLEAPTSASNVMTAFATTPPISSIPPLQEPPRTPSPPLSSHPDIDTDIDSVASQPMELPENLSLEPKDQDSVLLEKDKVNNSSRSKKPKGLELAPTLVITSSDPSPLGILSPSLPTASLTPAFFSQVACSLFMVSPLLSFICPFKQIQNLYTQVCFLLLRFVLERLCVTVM
# How it was run: as §1
# ETV1 = ETV1 (Homo sapiens, UniProt P50549 1-477)
# Chain of ETV1 (P50549 whole entry): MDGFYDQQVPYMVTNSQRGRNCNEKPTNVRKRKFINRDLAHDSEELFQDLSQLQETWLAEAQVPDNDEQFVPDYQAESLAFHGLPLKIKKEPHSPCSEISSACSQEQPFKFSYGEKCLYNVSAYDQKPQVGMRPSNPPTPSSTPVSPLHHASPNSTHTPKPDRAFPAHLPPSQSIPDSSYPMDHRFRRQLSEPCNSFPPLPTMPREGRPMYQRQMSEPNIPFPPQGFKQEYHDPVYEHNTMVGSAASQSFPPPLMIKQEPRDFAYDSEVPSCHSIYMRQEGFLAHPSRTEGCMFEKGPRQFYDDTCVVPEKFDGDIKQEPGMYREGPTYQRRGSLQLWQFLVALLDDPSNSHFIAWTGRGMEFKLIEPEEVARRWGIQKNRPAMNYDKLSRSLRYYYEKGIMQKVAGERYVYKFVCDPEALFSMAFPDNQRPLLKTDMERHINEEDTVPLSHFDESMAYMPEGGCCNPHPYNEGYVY
# How it was run: as §1
# ERF = molecular target: T4, ERF (Homo sapiens, UniProt P50548 1-548)
# T4 sequence: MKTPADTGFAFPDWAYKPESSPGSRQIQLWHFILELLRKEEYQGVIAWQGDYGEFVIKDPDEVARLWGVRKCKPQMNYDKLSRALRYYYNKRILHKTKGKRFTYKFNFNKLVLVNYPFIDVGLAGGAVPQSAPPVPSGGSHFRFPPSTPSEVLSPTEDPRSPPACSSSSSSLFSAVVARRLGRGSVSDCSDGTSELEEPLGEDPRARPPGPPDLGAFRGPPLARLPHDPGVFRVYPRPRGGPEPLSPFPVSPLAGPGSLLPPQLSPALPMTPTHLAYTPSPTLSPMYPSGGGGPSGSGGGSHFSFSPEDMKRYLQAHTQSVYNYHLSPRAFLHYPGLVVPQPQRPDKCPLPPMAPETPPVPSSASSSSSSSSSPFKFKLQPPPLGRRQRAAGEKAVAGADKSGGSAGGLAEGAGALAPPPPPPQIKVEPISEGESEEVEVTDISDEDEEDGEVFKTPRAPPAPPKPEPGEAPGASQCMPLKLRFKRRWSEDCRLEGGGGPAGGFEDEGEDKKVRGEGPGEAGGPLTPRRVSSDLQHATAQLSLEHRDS
# How it was run: as §1
# ETV3L = molecular target: T5, ETV3L (Homo sapiens, UniProt Q6ZN32 1-361)
# T5 sequence: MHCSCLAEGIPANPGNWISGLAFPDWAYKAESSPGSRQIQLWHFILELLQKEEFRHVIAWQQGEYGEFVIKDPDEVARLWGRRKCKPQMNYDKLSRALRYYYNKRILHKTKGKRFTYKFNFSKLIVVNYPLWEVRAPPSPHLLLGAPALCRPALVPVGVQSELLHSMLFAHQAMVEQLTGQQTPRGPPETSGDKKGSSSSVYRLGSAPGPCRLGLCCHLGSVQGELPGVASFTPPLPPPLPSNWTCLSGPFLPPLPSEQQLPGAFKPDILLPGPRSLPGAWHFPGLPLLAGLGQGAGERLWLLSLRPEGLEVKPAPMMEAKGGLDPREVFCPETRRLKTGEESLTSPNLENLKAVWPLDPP
# How it was run: as §1
# SPDEF = molecular target: T6, SPDEF (Homo sapiens, UniProt O95238 1-335)
# T6 sequence: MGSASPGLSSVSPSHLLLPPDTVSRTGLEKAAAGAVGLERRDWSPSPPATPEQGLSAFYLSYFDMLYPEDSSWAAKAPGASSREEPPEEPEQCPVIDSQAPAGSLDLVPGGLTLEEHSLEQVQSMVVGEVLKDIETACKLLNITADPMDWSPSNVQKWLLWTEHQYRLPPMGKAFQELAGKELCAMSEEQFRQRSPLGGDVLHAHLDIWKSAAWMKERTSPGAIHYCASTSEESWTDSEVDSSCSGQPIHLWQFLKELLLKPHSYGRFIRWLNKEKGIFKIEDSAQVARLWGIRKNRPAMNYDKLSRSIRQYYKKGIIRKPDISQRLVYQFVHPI
# How it was run: as §1
# ETV3 = molecular target: T7, ETV3 (Homo sapiens, UniProt P41162-2 1-143)
# T7 sequence: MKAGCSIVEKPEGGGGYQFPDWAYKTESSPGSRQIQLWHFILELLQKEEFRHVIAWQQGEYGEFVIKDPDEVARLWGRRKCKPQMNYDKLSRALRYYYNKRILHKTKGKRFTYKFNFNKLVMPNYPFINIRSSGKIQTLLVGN
# How it was run: as §1
# ETV6 = ETV6 (Homo sapiens, UniProt P41212 1-452)
# Chain of ETV6 (P41212 whole entry): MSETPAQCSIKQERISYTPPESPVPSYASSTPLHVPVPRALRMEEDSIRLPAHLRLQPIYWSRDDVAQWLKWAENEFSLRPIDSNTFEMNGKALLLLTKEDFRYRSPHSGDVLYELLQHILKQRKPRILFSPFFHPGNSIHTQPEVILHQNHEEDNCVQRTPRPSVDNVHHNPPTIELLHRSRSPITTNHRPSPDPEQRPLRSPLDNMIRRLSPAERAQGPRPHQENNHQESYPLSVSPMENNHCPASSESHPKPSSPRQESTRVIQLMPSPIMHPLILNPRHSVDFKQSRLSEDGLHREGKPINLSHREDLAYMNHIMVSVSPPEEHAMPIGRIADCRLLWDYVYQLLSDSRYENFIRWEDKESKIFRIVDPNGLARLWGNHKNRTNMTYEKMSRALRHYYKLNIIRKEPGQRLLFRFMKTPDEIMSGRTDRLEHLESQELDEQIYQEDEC
# How it was run: as §1
# FEV = molecular target: T8, FEV (Homo sapiens, UniProt Q99581 1-238)
# T8 sequence: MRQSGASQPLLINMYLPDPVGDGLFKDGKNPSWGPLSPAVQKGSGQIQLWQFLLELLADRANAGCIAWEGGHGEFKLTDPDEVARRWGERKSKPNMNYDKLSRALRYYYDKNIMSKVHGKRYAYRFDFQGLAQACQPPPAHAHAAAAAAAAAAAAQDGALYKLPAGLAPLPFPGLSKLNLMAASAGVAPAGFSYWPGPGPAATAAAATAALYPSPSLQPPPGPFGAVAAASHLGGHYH
# How it was run: as §1
# ETV2 = molecular target: T9, ETV2 (Homo sapiens, UniProt O00321 1-342)
# T9 sequence: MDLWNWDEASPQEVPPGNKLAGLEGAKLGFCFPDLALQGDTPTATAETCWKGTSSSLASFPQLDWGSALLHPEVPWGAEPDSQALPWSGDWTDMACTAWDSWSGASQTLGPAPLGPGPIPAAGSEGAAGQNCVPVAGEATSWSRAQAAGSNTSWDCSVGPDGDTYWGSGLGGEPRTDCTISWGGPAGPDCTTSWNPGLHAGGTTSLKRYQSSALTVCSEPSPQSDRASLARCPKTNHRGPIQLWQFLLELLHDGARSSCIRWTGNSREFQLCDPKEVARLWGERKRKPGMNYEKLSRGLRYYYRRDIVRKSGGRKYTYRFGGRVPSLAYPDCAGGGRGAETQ
# How it was run: as §1
# ELF3 = molecular target: T10, ELF3 (Homo sapiens, UniProt P78545 1-371)
# T10 sequence: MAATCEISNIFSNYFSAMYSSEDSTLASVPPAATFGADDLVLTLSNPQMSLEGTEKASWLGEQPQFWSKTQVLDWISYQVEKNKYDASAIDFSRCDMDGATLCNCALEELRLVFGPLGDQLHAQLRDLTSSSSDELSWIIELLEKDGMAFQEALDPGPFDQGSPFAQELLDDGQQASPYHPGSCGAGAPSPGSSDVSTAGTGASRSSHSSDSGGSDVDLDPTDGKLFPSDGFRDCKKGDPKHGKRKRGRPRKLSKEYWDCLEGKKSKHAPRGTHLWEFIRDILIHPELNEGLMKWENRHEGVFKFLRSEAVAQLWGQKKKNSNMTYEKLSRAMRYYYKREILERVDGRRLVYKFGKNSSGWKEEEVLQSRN
# How it was run: as §1
# ETV7 = molecular target: T11, ETV7 (Homo sapiens, UniProt Q9Y603 1-341)
# T11 sequence: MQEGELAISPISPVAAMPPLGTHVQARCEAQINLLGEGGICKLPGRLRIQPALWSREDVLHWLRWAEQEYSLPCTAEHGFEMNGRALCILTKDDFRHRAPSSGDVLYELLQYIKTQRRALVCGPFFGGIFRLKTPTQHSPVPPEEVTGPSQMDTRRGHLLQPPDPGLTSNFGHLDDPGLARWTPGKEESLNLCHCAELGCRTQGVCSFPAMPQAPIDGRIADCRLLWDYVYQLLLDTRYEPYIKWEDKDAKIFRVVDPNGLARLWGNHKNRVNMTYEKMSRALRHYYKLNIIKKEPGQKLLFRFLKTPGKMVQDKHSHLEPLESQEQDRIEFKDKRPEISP
# How it was run: as §1
Sequence,binding signal (GABPA),binding signal (ELF1),binding signal (EHF),binding signal (SPIB),binding signal (ETV5),binding signal (ELK4),binding signal (ETV1),binding signal (ERF),binding signal (ETV3L),binding signal (SPDEF),binding signal (ETV3),binding signal (ETV6),binding signal (FEV),binding signal (ETV2),binding signal (ELF3),binding signal (ETV7)
CGTCCA,"1.04 fold enrichment (6-mer frequency, TF over GST control)","1.05 fold enrichment (6-mer frequency, TF over GST control)","1.02 fold enrichment (6-mer frequency, TF over GST control)","1 fold enrichment (6-mer frequency, TF over GST control)","1.02 fold enrichment (6-mer frequency, TF over GST control)","1 fold enrichment (6-mer frequency, TF over GST control)","1.08 fold enrichment (6-mer frequency, TF over GST control)","1.02 fold enrichment (6-mer frequency, TF over GST control)","1.13 fold enrichment (6-mer frequency, TF over GST control)","1.07 fold enrichment (6-mer frequency, TF over GST control)","1.03 fold enrichment (6-mer frequency, TF over GST control)","1.04 fold enrichment (6-mer frequency, TF over GST control)",–,–,–,–
CGGTTA,"1.01 fold enrichment (6-mer frequency, TF over GST control)","1 fold enrichment (6-mer frequency, TF over GST control)","1.02 fold enrichment (6-mer frequency, TF over GST control)","1.02 fold enrichment (6-mer frequency, TF over GST control)","1.05 fold enrichment (6-mer frequency, TF over GST control)",–,–,–,–,"1.15 fold enrichment (6-mer frequency, TF over GST control)",–,"1.09 fold enrichment (6-mer frequency, TF over GST control)","1.04 fold enrichment (6-mer frequency, TF over GST control)","1.06 fold enrichment (6-mer frequency, TF over GST control)","1 fold enrichment (6-mer frequency, TF over GST control)","1 fold enrichment (6-mer frequency, TF over GST control)"
